Laboratory results published in PubChem BioAssay AID453 (PCMD, 2006).
Hit rate of the full screen: of about 63,000 compounds, about 75 (0.1%) were called active. Rule as the data show it: active = inhibition above about 21%; inactive = the rest. Shown is part of a subset that was picked to be rich in actives.

These compounds were tested against Cathepsin B (Homo sapiens) (UniProt P07858) (assay: blockers of cathepsin B proteolysis – biochemical, fluorogenic substrate, primary screen (AID 453;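 also: 0% = enzyme with no compound and 100% = no enzyme blank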)). Conditions: purified cathepsin B, fluorescence, stronger effect = higher value,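 tested at 10 µM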.

Row | Structure (SMILES) | inhibition
1 | Cc1ccc(C(=O)Nc2ccc3c(c2)OCO3)cc1S(=O)(=O)N1CCCCC1 | 49.6% (active)
2 | O=S(=O)(NCCOc1cccc2cccnc12)c1ccc(F)cc1 | -0.09% (inactive)
3 | N#Cc1ccccc1-n1c(N)c(C(=O)N2CCCC2)sc1=S | 4.81% (inactive)
4 | C=C(Br)CN1CCN(CC(=C)Br)CC1 | 8.43% (inactive)
5 | Cn1nnnc1SCC(=O)N1CCN(C(c2ccccc2)c2ccccc2)CC1 | 8.32% (inactive)
6 | COC(=O)CCNc1ccc2c(c1)OCCO2 | -7.3% (inactive)
7 | O=c1[nH]c(=O)n(Cc2ccco2)c2c1C(C(F)(F)F)(C(F)(F)F)N=C(c1ccco1)N2 | 3.15% (inactive)
8 | COc1ccc(C)c(Cn2c(-c3nonc3N)nc3ccccc32)c1 | 45.2% (active)
9 | Cc1cc(C)c(S(=O)(=O)NCCCN2CCOCC2)cc1Br | 1.5% (inactive)
10 | CCn1c(CSc2nncn2-c2ccc(OC)cc2)nc2cc(S(=O)(=O)N(C)C)ccc21 | 5.16% (inactive)
11 | CC(C)(C)Oc1ncc(Br)c(OC(C)(C)C)n1 | -1.01% (inactive)
12 | CC1COC2C(O1)N(S(C)(=O)=O)CCN2S(C)(=O)=O (stereo not drawn) | 3.14% (inactive)
13 | Nc1scc(-c2ccncc2)c1Cl | 3.27% (inactive)
14 | O=C(CCCn1c(=O)oc2ccccc21)Nc1cccnc1 | -0.71% (inactive)
15 | COCc1cc(C)nc(Nc2cc(C)ccc2C)c1C#N | 4.86% (inactive)
16 | CCCCc1nc2ccccc2c(=O)n1NC(=O)c1c(O)c2cccc3c2n(c1=O)CC3 | -2.29% (inactive)
17 | O=C(O)CCC(=O)NCc1ccc2[nH]c3c(c2c1)CCCC3 | 3.83% (inactive)
18 | CC(CCc1ccccc1)NC(=O)c1ccc(Br)o1 (stereo not drawn) | -4.56% (inactive)
19 | O=C(Nc1nc2ccc(S(=O)(=O)N3CCCC3)cc2s1)C1CCCO1 (stereo not drawn) | -0.69% (inactive)
20 | COC(=O)C1=C(C)OC(N)=C(C#N)C1c1cc(OC)ccc1OC (stereo not drawn) | 4.88% (inactive)
21 | O=C1N(Cc2ccc3c(c2)OCO3)c2ccccc2C1(O)c1c[nH]c2ccccc12 (stereo not drawn) | -2.6% (inactive)
22 | CCOCCOC(=O)C1=C(C)N(C)C(=O)NC1c1ccccc1F (stereo not drawn) | 1.21% (inactive)
23 | O=C(NCC(F)(F)F)Nc1nnc(C(F)(F)F)s1 | 2.4% (inactive)
24 | C=CCn1c(C2CC(=O)N(c3ccc(C)cc3)C2)nc2ccccc21 (stereo not drawn) | -1.25% (inactive)
25 | O=C(C1CCN(S(=O)(=O)c2cnc[nH]2)CC1)N1CCN(Cc2ccc3c(c2)OCO3)CC1 | 5.41% (inactive)
26 | C=CCOc1nc2c(c(=O)n(C)c(=O)n2C)n1Cc1ccc(Cl)cc1Cl | 0.74% (inactive)
27 | Cc1ccc2nc(NC(=O)C3CCN(S(=O)(=O)c4ccc5c(c4)oc(=O)n5C)CC3)sc2c1 | 4.26% (inactive)
28 | CCCOc1ccc(/C(O)=C2/C(=O)C(=O)N(CCN(C)C)C2c2ccc(OC)c(OC)c2)cc1 (stereo not drawn) | 0.77% (inactive)
